Screening results deposited in PubChem BioAssay by National Center for Advancing Translational Sciences (NCATS).
D2 ag-1: agonists of human D2 dopamine receptor | HEK293 T-REx D2 cells, calcium flux agonist mode | actives 0.53% (n = 340,000) | activation, % at 2 µM | P14416 | AID 485358;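 active = activation over 3 SD above normal in the single-dose calcium agonist read, cut at about 30% in these data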; note: 0% is about no effect
Target sequence (P14416 whole entry, looked up): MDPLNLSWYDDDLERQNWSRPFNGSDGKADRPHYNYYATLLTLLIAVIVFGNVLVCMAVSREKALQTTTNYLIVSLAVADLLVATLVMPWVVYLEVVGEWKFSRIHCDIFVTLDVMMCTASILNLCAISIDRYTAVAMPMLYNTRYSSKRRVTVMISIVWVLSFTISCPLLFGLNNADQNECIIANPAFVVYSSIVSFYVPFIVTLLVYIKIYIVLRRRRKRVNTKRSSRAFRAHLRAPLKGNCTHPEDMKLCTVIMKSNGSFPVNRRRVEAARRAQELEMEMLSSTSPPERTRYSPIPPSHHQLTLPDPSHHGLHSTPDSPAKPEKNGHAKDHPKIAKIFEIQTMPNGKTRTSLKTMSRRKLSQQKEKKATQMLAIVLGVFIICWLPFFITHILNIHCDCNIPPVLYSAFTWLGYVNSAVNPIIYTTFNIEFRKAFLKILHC
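Agonism is scored from calcium flux in a force-coupled, inducible HEK293 cell line expressing D2, read kinetically for 180 s after compound addition against dopamine controls.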
D2 PAM-1: positive allosteric modulators of human D2 dopamine receptor | P14416 | HEK293 T-REx D2, calcium flux, EC20 dopamine potentiation | potentiation, % at 10 µM | actives 0.34% (n = 340,000);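 active = potentiation over 3 SD above the plate norm, cut at about 30% in these data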; note: 0% is about no effect
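Potentiation of an EC20 dopamine calcium response measured kinetically over 180 s, after a preceding 180 s compound-only read flagging agonists. Cells: inducible Hek293 Trex D2 line, 4000/well, cultured overnight at 30 C before dye loading.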
D2 PAM-2: positive allosteric modulators of human D2 dopamine receptor; P14416; actives 0.23% (n = 360,000); DiscoveRx D2 beta-arrestin cells, luminescence, 90 min; 100% = 57 uM dopamine signal; potentiation, % (concentration not given with the values); in the data active = potentiation above about 50%; inconclusive = mostly about 30% to 49%
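PathHunter beta-arrestin assay in DiscoveRx D2 cells. Compounds were added with an EC20 of dopamine (50 nM final) for 90 min at 37 deg C. Luminescence was read 1 h after detection reagent, with 57 uM dopamine as the EC100 control.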
D2 antagonist: D2 dopamine receptor (human) antagonism; P14416; HEK293 TREx D2 cells, calcium flux, dopamine EC80; inhibition, % at 10 µM; actives 2% (n = 340,000); AID 485344; in the data active = inhibition above about 30%; inactive = below that, where a call was filed; note: 0% is about no effect
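Inhibition of EC80 dopamine-driven calcium flux, recorded kinetically, defines activity here; cells are a tetracycline-induced HEK293 T-REx line expressing force-coupled D2.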
D2 ag-2: activates the human D2 dopamine receptor; P14416; activation, % (test concentration not listed); actives 0.084% (n = 360,000); AID 624465; DiscoveRx PathHunter D2 beta-arrestin, luminescence, 90 min; 100% = 57 uM dopamine signal; in the data active = activation above about 40%; inconclusive = between about 15% and that limit
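DiscoveRx PathHunter D2 beta-arrestin cells (2,100/well) attached overnight, then compound-stimulated 90 min at 37 C in HBSS/10 mM HEPES/0.1% Tween-20 buffer; beta-galactosidase complementation read by luminescence after 1 h at ambient temperature. Dopamine 57 uM final (EC100) as control.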
* marks the source's active call; other numbers are inactive results; u = inconclusive; x = no result given. In the library only some 2.4% were active in any assay of this set; here they are far more common.

SMILES	D2 ag-1	D2 PAM-1	D2 PAM-2	D2 antagonist	D2 ag-2
Cc1ccc(CSc2nc(N)cc(=O)[nH]2)cc1	1	-9	-11	30*	-2
Cc1nc2c(C(=O)NCCC(C)C)cnn2c(C)c1Cc1c(F)cccc1Cl	1	-9	x	x	x
FC(F)(F)c1cccc(CN2CCC(c3cc(-c4cccs4)n[nH]3)CC2)c1	0	-33	-16	84*	3
O=C(CCN1C(=O)S/C(=C\c2ccccc2)C1=O)N1CCCCC1	0	7	-6	35*	-3
COc1ccc(OC)c(C(=O)c2c(N)c(-c3nc(-c4ccc(C)c(C)c4)cs3)c3ccccn23)c1	-1	11	x	x	x
O=C(Nc1ccccc1)c1nc[nH]c1C(=O)NCCNC(=O)c1[nH]cnc1C(=O)Nc1ccccc1	x	x	61*	x	u
COC(=O)c1ccccc1NC(=O)N1CCC(n2c(C)nc3cccnc32)CC1	0	13	x	x	x
Nc1c(Cl)ncnc1NCc1ccccc1	x	x	-2	56*	4
CC(=O)Nc1cccc(C(=O)OCC(=O)c2ccccc2Cl)c1	2	-2	5	41*	-3
CCn1c(SCC(=O)N2c3ccccc3Sc3ccccc32)nnc1-c1ccco1	1	40*	10	-13	2
Cc1cc2c(n1-c1ccc(C(=O)NCC(C)c3ccccc3)cc1)CCCC2 (stereo unspecified)	1	4	x	x	x
COc1ccc(/C=C/c2onc(C)c2S(=O)(=O)N2CCC(C(=O)N3CCCCCC3)CC2)cc1	0	34*	-20	-8	-4
COc1ccccc1C=Cc1ccnc2ccccc12	x	x	-12	x	0
CC1(C)Cc2c(sc3c2C(=O)N(c2ccccc2)C2=NCCN23)CS1	-1	46*	-22	17	-5
O=C(O)Cc1cn(-c2ccccc2)nc1-c1ccc(Cl)cc1	-1	31*	-16	-10	1
CCOC(=O)C1(CCc2ccccc2)CCN(C(=O)CN2CCOC2=O)CC1	0	13	-1	37*	-2
CCCCN1C2CCCC1CC(NC(=O)c1cccc(Cl)c1)C2 (stereo unspecified)	0	-24	-30	31*	-3
CN(CC(=O)NC(=O)NCc1ccccc1)CC(=O)Nc1ccc(Cl)c(C(F)(F)F)c1	0	12	-10	35*	3
CCOc1ccc(-c2c(C(=O)N/N=C/c3ccc(Cl)cc3)nnn2-c2nonc2N)cc1	0	84*	0	-10	6
COC(=O)CCC(=O)OC1(C)C(=O)C=C2C=C(C3CC3)N(CC3CC3)C=C2C1=O (stereo unspecified)	4	-13	18	17	7
O=C(CCc1nnc2n(Cc3ccc(F)cc3)c(=O)c3ccccc3n12)NCCN1CCOCC1	0	0	-7	-27	1
CN1CCN(S(=O)(=O)c2ccc(C(=O)Nc3ccccc3)cc2)CC1	-1	11	-9	11	-1
CCCCCNC(=O)C1CC=CCC1C(=O)O (stereo unspecified)	1	6	6	36*	1
Cc1ccccc1CN1C[C@@H]2C[C@@H](c3cnc(N4CCOCC4)s3)N3CCC[C@@]23C1=O	1	1	-7	37*	1
Cc1ccc(C(=O)O/N=C(\N)c2ccc(Br)cc2)cc1C	-2	-10	u	-8	10
SMILES	D2 ag-1	D2 PAM-1	D2 PAM-2	D2 antagonist	D2 ag-2
Cn1c(=O)c2c(ncn2CC2OCCO2)n(C)c1=O	1	2	-6	32*	-3
CC(C)COC(=O)c1ccc2c(c1O)C(=O)c1ccccc1C2=O	0	-1	62*	2	13
Cc1nc2c(c(C)nn2-c2ccccc2)c(C)c1CCC(=O)Nc1ccc(F)cc1	0	-2	x	x	x
COc1cc2c(cc1OC)C(c1cc3cc4c(cc3[nH]c1=O)OCO4)N(C(=O)C1CC1)CC2 (stereo unspecified)	-1	-7	5	33*	1
COC(=O)c1cc2c(cc1NC(=O)c1c(C)nn(-c3ccc(C)cc3)c1-n1cccc1)OCO2	-1	-5	x	x	x
Cc1c(O)ccc(NC(=O)/C=C/c2ccccc2)c1C	0	-9	1	35*	1
Cc1ccc(C)c(C(=O)N(Cc2nc(-c3ccc(Cl)cc3)no2)C(C)C)c1	1	-1	0	40*	0
COc1cc(S(=O)(=O)NC2CCSc3ccccc32)ccc1NC(C)=O (stereo unspecified)	-2	33*	-5	6	-2
O=C(Nc1ccc(NC(=O)c2ccc([N+](=O)[O-])o2)cc1Cl)c1ccco1	1	-22	13	40*	14
COc1ccc(Nc2nnc(-c3ccc(C)c(S(=O)(=O)N4CCOCC4)c3)c3ccccc23)cc1	-1	-9	x	x	x
O=C(CCN1CCN(S(=O)(=O)c2ccc(Cl)cc2)CC1)Nc1ccccc1F	0	8	-1	10	2
Cc1ccc(CN(C(=O)c2cccs2)C2CCS(=O)(=O)C2)cc1 (stereo unspecified)	0	4	-2	1	-1
O=C(Cn1c(=O)n(-c2ccccc2)c(=O)c2c3c(sc21)CCCC3)Nc1ccc(F)cc1F	1	2	x	x	x
C=CCc1cccc2cc(C(=O)NCCc3c(C)[nH]c4c(C)cccc34)c(=O)oc12	0	-4	x	x	x
CC(=O)Nc1ccc(NC(=O)Nc2cccc(Cl)c2)cc1	0	-5	-25	16	-5
c1ccc(CCc2nc(-c3ccccc3)no2)cc1	1	39*	-11	15	-1
CCSc1nnc(NC(=O)c2cnccn2)s1	0	-2	-1	12	0
Nc1nccc(-c2ccc(-n3cccc3)cc2)n1	0	50*	-8	-6	-1
CN1CCN(c2oc(-c3ccccc3Cl)nc2S(=O)(=O)c2ccccc2)CC1	1	-21	-50	79*	-4
COc1ccccc1C(=O)COC(=O)CCN=C1NS(=O)(=O)c2ccccc21	0	-3	-16	-14	2
O=C(NCCc1ccc(Cl)cc1)C1CCN(c2ncccn2)CC1	-2	10	-26	61*	-2
CCOC(=O)C1=NN(c2ccccc2)C(=O)/C1=C\c1ccc(N(C)C)cc1	0	-8	-11	32*	-3
CCc1nn(CCCC(=O)N2CCN(c3cc(Cl)ccc3C)CC2)c(=O)c2cc3occc3n12	1	2	x	x	x
Cc1ccccc1NC(=O)c1ccc(Cn2cc([N+](=O)[O-])cn2)o1	0	-2	0	32*	-6
COc1ccc(C(=O)O/N=C(\N)c2ccccc2)cc1OC	1	5	u	-6	10
CCOc1ccc(-c2cc(CCCC(=O)NCCc3ccc(SC)cc3)no2)cc1	0	15	x	x	x
O=C(C1CCC1)N1CCc2cc(S(=O)(=O)NCCN3CCN(c4ccccc4F)CC3)ccc21	68*	-18	-4	53*	u
